Most compounds without a hit are left out; they make up all but 3.5% or so of the library.
FBW7 activator = FBW7 E3 ligase activators, primary screen, biochemical, AlphaScreen, human | AID 1259310, 2017 | AlphaScreen FBW7–phospho-cyclin E peptide binding, activator screen | normalized activity (activation), % at 26.1 µM | 650,000 compounds, 0.13% hits; in the data active = normalized activity above about 1.9%;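 also: purified mutant Fbw7 with reduced substrate affinity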
MITF primary = MITF inhibitors, primary screen, biochemical, AlphaScreen, human. Microphthalmia-associated transcription factor (Homo sapiens), O75030. AlphaScreen MITF homodimerization, bead proximity signal. inhibition, % at 2.6 µM. 650,000 compounds, 0.91% hits; in the data active = inhibition above about 50%;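 also: 0% = vehicle wells with protein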
TEAD-YAP block = TEAD-YAP interaction inhibition, primary screen, TEAD-YAP interaction inhibitor project, luminescence, HEK-TIYL cells. TEAD-Gal4/YAP UAS-luciferase luminescence. 640,000 compounds, 1.4% hits. inhibition, % at 9.12 µM; in the data active = inhibition above about 32%;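 also: 0% = median of test compound wells and 100% = reference inhibitor wells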
GPR151 ag = activators of human GPR151, primary screen, cell-based, PathHunter beta-arrestin, luminescence; PathHunter beta-arrestin GPR151 cells; activation, % at 11.2 µM; 650,000 compounds, 1% hits; G-protein coupled receptor 151 (Homo sapiens), Q8TDV0; in the data active = activation above about 4.9%;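 also: 0% = median of compound wells and 100% = cells with positive control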
Target sequence (Q8TDV0 whole entry, looked up): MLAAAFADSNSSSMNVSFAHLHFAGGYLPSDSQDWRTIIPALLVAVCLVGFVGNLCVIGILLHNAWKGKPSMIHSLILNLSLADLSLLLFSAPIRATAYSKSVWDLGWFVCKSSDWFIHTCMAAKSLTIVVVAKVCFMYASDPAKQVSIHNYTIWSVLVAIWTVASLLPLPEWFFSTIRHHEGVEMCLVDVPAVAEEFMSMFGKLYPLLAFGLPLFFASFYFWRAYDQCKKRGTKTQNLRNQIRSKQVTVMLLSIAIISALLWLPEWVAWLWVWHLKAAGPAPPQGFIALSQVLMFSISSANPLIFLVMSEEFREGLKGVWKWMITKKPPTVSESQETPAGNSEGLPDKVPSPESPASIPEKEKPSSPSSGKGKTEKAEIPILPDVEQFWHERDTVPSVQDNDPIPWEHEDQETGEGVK
MITF inh conf = MITF inhibitors, retest of hits, confirmation, biochemical, AlphaScreen, triplicate | inhibition, % at 2.6 µM | AID 1259372, 2018 | AlphaScreen MITF homodimerization, biotin/His-MITF beads | 4,700 compounds, 16% hits | shares compounds with MITF primary;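 active = inhibition above a cutoff derived from the DMSO control wells, cut at about 28% in these data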;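 also: 0% = MITF dimer wells with DMSO only; inhibitors lower the bead chemiluminescence by keeping MITF from dimerizing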
AS interf ctr = AlphaScreen optical interference compounds, counter-screen for MITF inhibitor project, biochemical, triplicate; LysRS AlphaScreen counterscreen, signal interference; AID 1259376, 2018; 4,700 compounds, 7.6% hits; inhibition, % at 2.6 µM; shares compounds with MITF primary;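 active = inhibition above a cutoff derived from the DMSO control wells, cut at about 30% in these data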
* = called active by the depositor; x = no result shown.

SMILES | FBW7 activator | MITF primary | TEAD-YAP block | GPR151 ag | MITF inh conf | AS interf ctr
CCOC(=O)C1(Cc2ccc(OC)cc2)CCN(C(=O)c2ccsc2)CC1 | 0.1 | 12.1 | -17.9 | 0.7 | x | x
CCOc1ccc(N2CC(C(=O)N3CCN(C(=O)C4CC(=O)N(c5ccc(OCC)cc5)C4)CC3)CC2=O)cc1 (centres undefined) | -0.1 | -1.8 | -23.6 | 2.3 | x | x
CC1=NC(=S)C2C(=O)O/C(=C/c3ccc(-c4cccc([N+](=O)[O-])c4)o3)C2=C1 (centres undefined) | -0.1 | 53.3* | -4.6 | -0.8 | 34.0* | 23.8
CCOCCCNCC(=O)Nc1ccc(N2CCCC2)cc1 | 0.1 | 12.7 | -51.1 | 1.5 | x | x
CCCC(Nc1ncnc2sccc12)c1ccccc1 (centres undefined) | 0.2 | -7.4 | 21.3 | -0.9 | x | x
Cc1ccc2oc(-c3cc(NC(=O)c4ccc(F)cc4)ccc3Cl)nc2c1 | 0.0 | -1.8 | -10.9 | -0.2 | x | x
COc1cc(OC)c(OC)cc1CN1CCN(Cc2cc(OC)c(OC)cc2[N+](=O)[O-])CC1 | -0.2 | 62.4* | 1.7 | -0.3 | 4.9 | 14.8
O=C1C(=O)N(CCOCCO)C(c2cccs2)/C1=C(\O)c1ccc(F)cc1 (centres undefined) | -0.1 | 54.9* | 4.5 | -1.5 | 1.6 | -6.1
O=[N+]([O-])c1c(Cl)ccc2nsnc12 | 0.1 | -0.4 | -0.8 | 1.0 | x | x
c1ccc(CCCN2CCN(Cc3ccco3)CC2)cc1 | 0.0 | 55.2* | 5.7 | 1.0 | -0.2 | 12.0
COc1cccc(CN2CCN(Cc3ccc(OC)c(OC)c3OC)CC2)c1 | 0.0 | 66.0* | 6.3 | -0.3 | 3.3 | 14.3
CN1/C(=C/C(=O)C2CCC2)Sc2ccccc21 | 0.0 | 9.3 | -34.8 | -3.7 | x | x
O=C(CN1CCOCC1)N1c2ccccc2C=Cc2ccccc21 | 0.2 | 0.9 | -2.2 | -2.2 | x | x
O=C(O)c1cc(=O)[nH]c2ccc(S(=O)(=O)O)cc12 | 0.7 | 4.1 | 4.7 | -0.4 | x | x
Cc1ccc(C(C)(C)C)c(OCCn2ccnc2)c1 | -0.1 | 28.3 | -13.0 | -1.8 | x | x
COc1ccc(F)cc1S(=O)(=O)Nc1ccc2nc(C)n(-c3ccc(Cl)cc3)c(=O)c2c1 | 0.7 | 23.5 | 23.0 | 0.8 | x | x
O=C(CCNC(=O)OCc1ccccc1)NC1CCCCC1 | 0.9 | 17.0 | 6.5 | 0.8 | x | x
O=C(c1ccco1)N1CCN(C2CCN(Cc3ccccc3)CC2)CC1 | -0.3 | 59.9* | -4.9 | 0.5 | -9.0 | 3.8
COc1ccccc1CCNC(=O)C1CC12CCN(Cc1cn[nH]c1-c1ccccc1)CC2 (centres undefined) | 0.0 | 0.1 | 3.8 | 0.0 | x | x
O=C(CNCCN1CCCCC1)Nc1ccc(N2CCCCCC2)cc1 | -0.1 | 90.8* | 0.9 | 0.0 | 8.2 | 34.4*
O=S(=O)(NCCSC1CCCCC1)c1ccc(Cl)cc1 | 0.5 | -7.2 | -10.5 | -0.8 | x | x
CN1C(=O)C(=Cc2ccc(I)o2)C(=O)N(C)C1=S | -0.4 | 80.6* | -1.0 | 0.9 | x | x
CCOC(=O)/C=C/C(=O)Nc1sc(C)c(C)c1C(N)=O | 0.1 | 15.0 | 11.1 | 0.4 | x | x
COc1cc(C(=O)NCCC(=O)NC2CCCCCCC2)cc(OC)c1OC | -0.1 | 78.1* | 6.8 | -0.9 | -0.6 | 1.2
COc1ccc(OC)c(CN2CCN(C(=O)C(c3ccccc3)c3ccccc3)CC2)c1 | -0.1 | 51.8* | -3.4 | -1.0 | -24.7 | 11.6
SMILES | FBW7 activator | MITF primary | TEAD-YAP block | GPR151 ag | MITF inh conf | AS interf ctr
COc1ccc(C(=O)N2CCN(Cc3cccc(Br)c3)CC2)cc1 | 0.1 | 51.4* | -1.9 | 0.4 | 6.4 | 13.5
CN(CC1CCCCO1)C(=O)Cn1nnnc1CN1CCCCCC1 (centres undefined) | 0.1 | 51.5* | 0.6 | 0.7 | 12.6 | -9.7
CCCCOc1ccc2c(=O)c(Oc3cccc(C)c3)coc2c1 | 0.1 | 6.6 | 2.2 | -1.3 | x | x
CS(=O)(=O)N1CCN(Cc2ccc(F)cc2)CC1 | 0.0 | 62.4* | 3.9 | -0.7 | -8.0 | 4.5
O=C(c1cccc(F)c1)N1CCN(Cc2ccccc2Cl)CC1 | 0.0 | 57.3* | 2.9 | 1.2 | -3.9 | -0.7
CC1(C)OC2OC(C(=O)Nc3ccccc3F)C3OC(C)(C)OC3C2O1 (centres undefined) | 0.0 | -5.8 | -5.4 | 0.4 | x | x
C=CCNC(=O)CN1CCC(Cn2cnc3cc(C)c(C)cc32)CC1 | -0.3 | 54.3* | 13.1 | 0.4 | 18.2 | 14.8
CN1CCN(CCOc2ccc(Cl)cc2C(C)(C)C)CC1 | 0.0 | 78.6* | 1.1 | -1.7 | 15.7 | 19.6
COC(=O)Cn1cc(S(=O)(=O)N2CCOCC2)c2cc([N+](=O)[O-])ccc21 | -0.1 | -5.0 | 0.7 | -0.8 | x | x
O=C1CC(N2CCCCC2)C(=O)N1c1ccc(F)cc1 (centres undefined) | -0.1 | -2.9 | -0.6 | 2.1 | x | x
O=C(Cn1ncc2ccccc21)N1CCC(Cc2ccccc2)CC1 | -0.2 | 7.7 | 10.7 | -0.5 | x | x
Cc1ccc[n+](C(C)C(=O)c2ccc(-c3ccccc3)cc2)c1 (centres undefined) | -0.1 | -10.4 | 65.5* | 0.0 | x | x
C/C(=N\NC(=S)NC(C)C)c1ccc2c(c1)OCO2 | -0.4 | -6.5 | -1.0 | -0.5 | x | x
CCOC(=O)C1=C(C)NC2=C(C(=O)CC(c3ccc(OC)c(OC)c3)C2)C1c1cccc(OC)c1OC (centres undefined) | 0.6 | -0.6 | -5.4 | -1.4 | x | x
COc1ccc(OC)c(CN2CCN(C(=O)c3cccc(Cl)c3)CC2)c1 | 0.1 | 66.3* | 0.4 | -2.4 | 3.9 | 12.2
Cc1ccc(C(C)(C)C)c(OCCN2CCN(C)CC2)c1 | 0.4 | 77.0* | -10.8 | 0.2 | 12.7 | 15.2
O=C(N/N=C\c1cc(Br)ccc1O)c1ccccn1 | -0.7 | 58.5* | -22.6 | 1.7 | x | x
COC(=O)c1c(C)oc2ccc(N(C(=O)c3cccc([N+](=O)[O-])c3)S(=O)(=O)c3ccc4ccccc4c3)cc12 | 0.0 | 13.1 | -0.6 | 1.3 | x | x
Cc1nc(NC(C)c2ccccc2)cc(-c2cncc(Br)c2)n1 (centres undefined) | -0.2 | -7.1 | -5.7 | 1.6 | x | x
CCOC(=O)C1CCN(C(=O)c2ccc(Br)cc2)CC1 | 0.2 | 22.4 | 2.6 | -2.4 | x | x
COc1cccc(-c2noc(/C=C/c3ccc(OC)c(OC)c3)n2)c1 | 0.1 | 14.5 | -22.6 | 0.8 | x | x
Cc1ccc(CN2CCCC(C(=O)N3CCCCCC3)C2)cc1 (centres undefined) | 0.2 | 64.0* | -0.5 | -0.4 | -5.9 | -6.1
COc1ccc(C2SCC(C(=O)O)N2C(C)=O)cc1OC (centres undefined) | 0.0 | 50.6* | -2.1 | -0.1 | 10.5 | 14.4
COc1ccccc1/C=N/NC(=O)NC12CC3CC(CC(C3)C1)C2 | -0.1 | 9.6 | 9.2 | -1.0 | x | x
Cc1cccc(NC(=O)C2CCCN2C(=O)OC(C)(C)C)c1 (centres undefined) | 0.0 | 77.5* | -6.8 | -0.5 | 5.4 | 0.7
CCOc1ccc(-c2cn3nc(COc4ccc(Cl)cc4Cl)n4c3c2CCCC4)cc1 | 0.8 | 58.8* | -15.7 | -1.5 | -9.3 | -5.0
